# Screens: PubChem, several laboratories
# Only some compounds are listed: those with a hit (about 4.9% of all), similar ones and a draw of the others.
# Beta cell apopt = inhibitors of cytokine-induced beta cell apoptosis, primary screen, luminescence; INS-1E cytokine-induced death, ATP luminescence, 48 h; percent of positive-control rescue, neutral wells zero; protection from apoptosis, % (concentration not given with the values); 300,000 compounds, 0.8% hits; AID 435005, 2010;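 active = Every replicate reaches about 75%, or at least half do and their mean reaches it too, limit read from the data; inconclusive = At least half of replicates reach the limit but their mean does not; inactive = Under half of replicates reach the limit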;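 also: 0% = cytokine-treated negative control wells and 100% = positive control rescue; higher means more ATP so stronger rescue from cytokine killing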
# PP5 inh = PP5 phosphatase inhibitors, primary screen, biochemical, fluorescence; Serine/threonine-protein phosphatase 5 (Homo sapiens), P53041; purified PP5c, OMFP substrate fluorescence; inhibition, % at 6.7 µM; 320,000 compounds, 0.18% hits;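 active = inhibition above the campaign's mean inhibition across all tested compounds plus 3 SD, cut at about 9.5% in these data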;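 also: 0% = DMSO only and 100% = 100 µM cantharidin control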
# CSC inhib = cancer stem cell viability inhibitors, primary screen, luminescence. cancer stem cell-like cells viability. inhibition, % at 7.5 µM. 300,000 compounds, 1.1% hits. AID 2717, 2010; in the data active = inhibition above about 75%; inconclusive = no clear call, values can overlap the other calls; tested in HMLE shEcad cells
# PP1 counter = PP1-alpha phosphatase inhibitors, primary screen, counter-screen for PP5 inhibitor project, biochemical, fluorescence, OMFP substrate, single point; Serine/threonine-protein phosphatase PP1-alpha catalytic subunit (Homo sapiens), P62136; purified PP1alpha; inhibition, % at 6.7 µM; 320,000 compounds, 0.9% hits; AID 2235, 2010;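 active = inhibition above the mean inhibition of all tested compounds plus 3 SD, computed separately for each screening campaign, cut at about 15% in these data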
# Calb FLC = C. albicans growth inhibition with fluconazole, primary screen, CaCi-2 strain, Alamar Blue fluorescence; C. albicans CaCi-2 (fluconazole-resistant clinical isolate) + fluconazole, 48 h; growth inhibition, % (concentration not given with the values); 300,000 compounds, 0.57% hits; AID 1979, 2009;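 active = growth inhibition above about 58% in most replicates, limit read from the data, passing the limit was not always enough; inconclusive = exactly half the replicates above a set limit; inactive = most replicates below a set limit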;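 also: all wells also contain fluconazole at 8 µg/ml as a sub-toxic cotreatment; 0% = median of DMSO wells and 100% = median of geldanamycin control wells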
# Mdm2 MdmX PPI = inhibitors of human Mdm2-MdmX association, primary screen, cell-based, luminescence, split luciferase, SaOS-2, uHTS | Protein Mdm4 (Homo sapiens) + E3 ubiquitin-protein ligase Mdm2 (Homo sapiens), … | SaOS-2 split-luciferase Mdm2/MdmX complementation | inhibition, % at 8 µM | 330,000 compounds, 3% hits | AID 485346, 2010;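 active = inhibition of at least 50% at 8 µM in the primary screen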
# Target sequence (O15151 whole entry, looked up): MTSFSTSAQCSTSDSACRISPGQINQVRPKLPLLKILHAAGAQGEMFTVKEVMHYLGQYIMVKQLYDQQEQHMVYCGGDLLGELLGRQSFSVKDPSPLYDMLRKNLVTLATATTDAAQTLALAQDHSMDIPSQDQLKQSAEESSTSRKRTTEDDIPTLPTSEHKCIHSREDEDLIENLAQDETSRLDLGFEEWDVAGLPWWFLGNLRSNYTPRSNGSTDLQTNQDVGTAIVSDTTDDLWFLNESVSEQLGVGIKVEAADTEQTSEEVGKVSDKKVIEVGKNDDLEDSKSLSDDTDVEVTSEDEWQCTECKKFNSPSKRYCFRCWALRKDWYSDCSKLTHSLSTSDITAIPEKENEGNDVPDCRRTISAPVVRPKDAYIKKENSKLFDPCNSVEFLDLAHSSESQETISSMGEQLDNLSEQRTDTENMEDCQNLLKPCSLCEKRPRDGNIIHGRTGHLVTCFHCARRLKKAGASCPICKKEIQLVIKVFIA
# Target sequence (Q00987 whole entry, looked up): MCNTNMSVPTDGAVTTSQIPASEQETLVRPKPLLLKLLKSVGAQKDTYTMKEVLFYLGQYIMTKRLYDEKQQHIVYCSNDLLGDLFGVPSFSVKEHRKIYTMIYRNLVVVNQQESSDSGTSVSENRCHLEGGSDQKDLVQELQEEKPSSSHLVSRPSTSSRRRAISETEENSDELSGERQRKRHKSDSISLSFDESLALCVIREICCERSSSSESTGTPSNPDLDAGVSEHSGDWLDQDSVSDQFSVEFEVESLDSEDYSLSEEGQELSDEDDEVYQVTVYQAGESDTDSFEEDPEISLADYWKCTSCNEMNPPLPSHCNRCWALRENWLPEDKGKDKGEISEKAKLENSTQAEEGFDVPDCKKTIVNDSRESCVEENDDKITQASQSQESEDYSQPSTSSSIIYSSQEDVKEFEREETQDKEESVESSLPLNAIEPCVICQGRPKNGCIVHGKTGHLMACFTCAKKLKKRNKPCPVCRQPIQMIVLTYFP
# Mdm2 MdmX conf = Mdm2-MdmX complex disruptors, retested hits, confirmation, luminescence, single concentration; AID 489028, 2010; shares compounds with Mdm2 MdmX PPI; inhibition, % at 8 µM; 10,000 compounds, 55% hits; Mdm2-MdmX binding, luminescent assay; in the data active = inhibition above about 40%
# Full FLuc ctr = full-length luciferase signal inhibition, confirmation, counter-screen for Mdm2/MdmX interaction inhibitor project, cell-based, single concentration, SaOS-2; shares compounds with Mdm2 MdmX PPI; SaOS-2 full-length luciferase counterscreen, luminescence; 6,200 compounds, 77% hits; inhibition, % at 8 µM;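 active = mean inhibition at 8 µM reaching about 37%, which flags the compound as non-specific, limit read from the data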;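 also: p53-null SaOS-2 cells with luciferase driven by a doxycycline-inducible promoter; compound on cells about two nights before reading with doxycycline added after day one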
# * hit, by the source's call; ? = inconclusive; . = no result shown.
SMILES,Beta cell apopt,PP5 inh,CSC inhib,PP1 counter,Calb FLC,Mdm2 MdmX PPI,Mdm2 MdmX conf,Full FLuc ctr
O=C(Nc1ccc(Cl)cn1)c1ccc2nccnc2c1,-3,3,0,0,5,-17,.,.
c1ccc2c(c1)ncn2-c1ccc(-c2ccnc(-c3ccncc3)n2)cc1,-2,2,2,8,11,53*,16,.
CC1CN(S(=O)(=O)c2ccc(NC(=O)c3cc(-c4ccccc4O)n[nH]3)cc2)CC(C)O1 (stereo not drawn),8,6,40,3,53,58*,32,.
CN1CCN(c2ccc([N+](=O)[O-])cc2/C=N/NC(=O)c2cccc([N+](=O)[O-])c2)CC1,1,2,22,2,-4,51*,-4,.
CCCCn1c(N)c(N(CCOC)C(=O)c2nn(CC)c(=O)c3ccccc23)c(=O)[nH]c1=O,3,1,3,-4,-6,0,.,.
Cc1cccc(CC(=O)c2c[nH]c3ccccc23)c1,-6,-1,20,0,1,36,.,.
Cc1c(C(=O)NCCCN2CCCCC2)oc2ccc3c(c12)C(O)CC1(CCCCC1)O3 (stereo not drawn),2,2,27,-3,47,76*,30,55*
C[C@@H]1CN([C@@H](C)CO)C(=O)c2cc(NS(C)(=O)=O)ccc2O[C@H]1CN(C)Cc1ccc(Oc2ccccc2)cc1,-11,.,17,.,.,28,.,.
Cc1cc(C(=O)CN2C(=O)c3ccccc3S2(=O)=O)c(C)n1C(C)C,-1,0,-6,-2,.,56*,41*,37*
O=[N+]([O-])c1ccc(Sc2nnnn2-c2ccccc2)nc1,.,.,.,.,-1,61*,47*,79*
COc1ccccc1OCC(=O)Nc1sc2c(c1C(=O)NCC1CCCO1)CCC2 (stereo not drawn),6,5,8,3,7,18,.,.
COc1ccc2c(C)nc(Nc3nc(-c4ccccc4)cc(=O)[nH]3)nc2c1,35,-1,107*,-1,7,73*,-16,.
Cc1nn(Cc2ccc(Cl)cc2Cl)c(C)c1NC(=O)c1ccc(COc2cc(Cl)ccc2Cl)o1,7,3,4,12,8,58*,-4,.
O=C1N[C@@H](Cc2c[nH]c3ccccc23)COC(=O)[C@@H](Cc2ccc(F)cc2)CC/C=C/C[C@@H]1CC(=O)N(CCO)Cc1ccccc1,.,.,.,.,.,59*,32,.
CC1=C(C(=O)Nc2ccccc2)C(c2cccnc2)n2ncnc2N1 (stereo not drawn),-2,0,10,-1,-12,-16,.,.
COc1ccc(CC(=O)Nc2cccc(-c3nnc(-c4cccc(C)c4)o3)c2)cc1OC,106*,3,63,0,3,93*,61*,41*
COc1ccc(CN2C(=O)c3cccnc3C2Nc2ccc(C)cc2)cc1 (stereo not drawn),-6,-1,1,9,12,-1,.,.
COc1cccc(/C=N/NC(=O)c2[nH]c(C)c(C(=O)N/N=C/c3cccc(OC)c3)c2C)c1,-4,0,-1,-1,1,25,.,.
N=c1c2c(-c3ccccc3)c(-c3ccccc3)n(Cc3ccco3)c2ncn1Cc1ccco1,68,3,61,16*,?,98*,46*,31
Cc1cccc(NC(=O)c2cc([N+](=O)[O-])ccc2Cl)c1O,3,2,7,0,18,.,.,.
CCOC(=O)C(C)(C)N(Cc1ccc(C)cc1)S(=O)(=O)c1ccc(Cl)c([N+](=O)[O-])c1,-11,2,-2,-1,-1,96*,66*,71*
N#CCCN(C(=O)COC(=O)c1ccc2c(=O)n3c(nc2c1)CCC3)c1ccc(F)cc1,-9,2,-13,-2,?,-16,.,.
O=C(N/N=C/c1sc(N2CCOCC2)nc1-c1ccccc1)c1cccc(S(=O)(=O)N2CCCC2)c1,107*,2,26,-2,88*,79*,72*,41*
COC(=O)/C=C1/N/C(=N\c2nc(C)cc(C)n2)N(c2ccc(Cl)cc2)C1=O,.,-1,-10,-1,7,22,.,.
C[C@@H]1CC=C[C@@H]2[C@H]1C(=O)N(Cc1ccccc1)[C@H]2c1ccccc1Br,.,.,.,.,.,2,.,.
SMILES,Beta cell apopt,PP5 inh,CSC inhib,PP1 counter,Calb FLC,Mdm2 MdmX PPI,Mdm2 MdmX conf,Full FLuc ctr
COc1ccc(OC)c(Nc2nc(N)nc(CCl)n2)c1,-6,-2,-3,-2,-6,82*,84*,41*
Cc1onc(-c2ccccc2Cl)c1C(=O)NCc1cccnc1,-4,5,6,-7,7,-23,.,.
CC(C)CN(C(=O)CSc1nc2ccccc2c(=O)n1C)C1CCS(=O)(=O)C1 (stereo not drawn),-5,4,3,2,.,2,.,.
Cc1ccc(-c2nnc3n2N=C(c2ccccc2)CS3)cc1,5,6,-1,-4,14,-1,.,.
COc1ccc(CNC(=O)c2ccc(CS(=O)(=O)Cc3ccccc3F)o2)cc1,-7,0,1,1,2,13,.,.
Cc1c(Cc2ccccc2)sc(NC(=O)Cc2ccccc2)c1C(N)=O,-3,-1,13,5,0,2,.,.
Cc1ccc(C(C)C)c(OCC(=O)N/N=C2\CC(=O)CC(C)(C)C2)c1,-4,1,-11,0,7,29,.,.
COc1ccc(CNCC(O)(c2ccccc2)c2ccc(Cl)cc2)cc1 (stereo not drawn),8,2,10,-3,-20,50*,4,.
